Assay results published in ChEMBL document CHEMBL1157539, “Thousands of chemical starting points for antimalarial lead identification” (Nature, 2010).

Key:
Format in all cases: functional
Plasmodium falciparum [1] = assay: GSK_TCMDC: Inhibition of Plasmodium falciparum 3D7 in whole red blood cells, using parasite LDH activity as an index of growth. Test compounds present at 2uM
Plasmodium falciparum [2] = assay: GSK_TCMDC: Inhibition of Plasmodium falciparum Dd2 in whole red blood cells, using parasite LDH activity as an index of growth. Test compounds present at 2uM
HepG2 = assay: GSK_TCMDC: Percent inhibition of human HepG2 cell line. Test compounds present at 10uM.

Structure (SMILES)	Inhibition (Plasmodium falciparum [1])	Inhibition (Plasmodium falciparum [2])	Inhibition (HepG2)
COc1ccccc1C(=O)Nc1ccc(Nc2nc(C)cc(N3CCOCC3)n2)cc1	98%	22%	28%
COc1cc2nc(N3CCC(CNC(=O)c4ccc(-c5ccc(-c6noc(C)n6)cc5)cc4)CC3)nc(N)c2cc1OC	98%	100%	96%
Cc1nc2ccccc2c(O)c1[N+](=O)[O-]	88%	0%	5%
CC(=O)Nc1ccc(C(=O)Nc2cccc(-c3ccc(-c4nc5cc(C(F)(F)F)ccc5[nH]4)s3)c2)cn1	100%	98%	42%
Cc1cc2nc(-c3ccc(C(=O)NC4CCN(Cc5ccccc5)CC4)s3)[nH]c2cc1C	99%	82%	33%
CC(C)CN1CCN(c2nc(C#N)c3c(c2C(=S)NC2CCCCC2)CC(C)(C)OC3)CC1	100%	99%	0%
COc1cccc(OC)c1CN1CCC(N(C)CCCCCCCCN2CCC(OC(=O)Nc3ccccc3-c3ccccc3)CC2)CC1	99%	100%	100%
Nc1nc(N)c2c(CCc3ccc4ccccc4c3)cccc2n1	100%	6%	56%
CC(C)(C)NCCN(Cc1ccc(-c2ccc(C(F)(F)F)cc2)cc1)C(=O)Cn1c(CCc2cccc(F)c2F)nc(=O)c2c1CCC2.O=C(O)C(O)C(O)C(=O)O	95%	48%	6%
O=C(Nc1ccc(F)cc1)NC1CCN(CCCCCNC(=O)C2CC2c2ccc(Cl)c(Cl)c2)CC1 (stereo unspecified)	100%	20%	46%
CCN(CC)c1ccc(C=CC(=O)NCCN2CCC(N(C)C3CCCCC3C)CC2)cc1 (stereo unspecified)	88%	18%	29%
Cn1ccnc1CNC(=O)c1ccc(-c2cccc(-c3nc4cc(F)ccc4[nH]3)c2)cc1	96%	8%	8%
CN1CCN(c2ccnc3ccc(NC(=O)Cc4cccc(Cl)c4Cl)cc23)CC1	100%	64%	8%
CS(=O)(=O)O.FC(F)(F)COc1c(CNCCCCCCNCc2ccc3ccccc3c2OCC(F)(F)F)ccc2ccccc12	100%	79%	100%
O=C(NC1CCN(CCN2CCC(c3ccccc3C(F)(F)F)CC2)CC1)c1ccc(-c2ccc(Cl)cc2)cc1	100%	68%	39%
COc1ccc(-c2cccc(NC(=O)c3cccc(C#N)c3)c2)cc1CN(C)CCO.O=C(O)C(F)(F)F	96%	30%	28%
CN(C)CCC1CCN(CCS(=O)(=O)c2cccc(Nc3ccc(-c4cccc(F)c4)cn3)c2)CC1	100%	59%	94%
CCN(CC)Cc1ccc2c(=O)cc(CCc3cccc(F)c3F)n(CC(=O)N(Cc3ccc(-c4ccc(C(F)(F)F)cc4)cc3)C(C)C)c2c1.O=C(O)C(O)C(O)C(=O)O	100%	63%	82%
CCc1nc(N)nc(N)c1-c1ccc(F)c(F)c1	98%	0%	58%
CC(=O)c1ccc(NC(=O)C2c3ccccc3C(=O)N(CC(C)C)C2c2cccs2)cc1 (stereo unspecified)	99%	51%	13%
CCOc1ccc(-c2n[nH]c(C(F)(F)F)c2-c2ccccc2OC)c(O)c1	86%	12%	22%
CCOc1ccc(N2C(N)=NC(N)=NC2(C)C)cc1.Cl	95%	0%	10%
COc1cc(NC(=O)N2CCOC(CCN3CCC4(CCc5ccccc54)CC3)(c3ccc(Cl)c(Cl)c3)C2)cc(OC)c1 (stereo unspecified)	87%	50%	29%
CN1CCN(Cc2ccc(-c3ccc4c(Nc5cc(O)c(F)cc5Cl)ccnc4c3)o2)CC1	100%	99%	27%
O=C(/C=C/c1ccc(Cl)c(Cl)c1)NCCCCCCN1CCN(C(=O)Nc2ccc(OC(F)F)cc2)CC1	91%	15%	44%
Cc1cnc(C(=O)Nc2cccc(-c3cccc(-c4nc5cccc(C)c5[nH]4)c3)c2)cn1	99%	45%	15%
NS(=O)(=O)CCc1cccc(Nc2nccc(-c3c(-c4cccc(NC(=O)c5c(F)cccc5F)c4)nn4ccccc34)n2)c1	98%	97%	84%
